The other results are listed elsewhere or left out. Unmarked numbers belong to inactive results. Active and inactive are the calls of the source.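 Rule for the calls: active = IC50 of 10 µM or lower in the counterscreen; inactive = IC50 above 10 µM.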
test: optical artefacts quenching TruHits bead signal – biochemical, TruHits beads, AlphaScreen, artefact control for ASK1 inhibitor project, dose response (AID 1159604); details: signal interference counterscreen;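 note: loss of AlphaScreen light from TruHits beads alone with no ASK1 enzyme present; potency of signal reduction so a low IC50 flags an assay artifact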

Row | Structure (SMILES) | IC50
1 | c1ccc(-c2ncn[nH]2)c(Nc2ccnc(Nc3ccc(N4CCOCC4)cc3)c2)c1 | > 19.2 µM
2 | Fc1cnc(Nc2ccc(N3CCNCC3)cc2)cc1-n1cnc(Nc2ccccc2)n1 | > 19.2 µM
3 | CN1CCN(c2nc(C3COc4ccccc4O3)nc3ccc(-c4cn[nH]c4)cc23)CC1 (configuration not stated) | > 19.2 µM
4 | COc1cc(Nc2nc(N3CCc4ccccc4C3)nc3c2ncn3-c2ccccc2)cc(OC)c1OC | > 20.1 µM
5 | FC(F)(F)c1cccc(CNc2nc(N3CCN(c4ccccn4)CC3)nc3c2ncn3-c2ccsc2)c1 | > 20 µM
6 | FC(F)(F)c1cccc(CNc2nc(Nc3ccc(N4CCOCC4)cc3)nc3c2ncn3-c2ccsc2)c1 | > 20.1 µM
7 | COc1cc2nc(Nc3cccc(N(C)C)c3)nc(Nc3cc(OC)c(OC)c(OC)c3)c2cc1OC | 8.29 µM (active)
8 | Cc1cc(Nc2ccc3c(c2)OCO3)nc(Nc2cccc(N(C)C)c2)n1 | 4.88 µM (active)
9 | COc1ccc(CCNc2cc(C)nc(Nc3cccc(N(C)C)c3)n2)cc1 | 4.77 µM (active)
10 | FC(F)(F)c1cccc(CNc2nc(N3CCN(Cc4ccc5c(c4)OCO5)CC3)nc3c2ncn3-c2ccccc2)c1 | > 20.1 µM
11 | Cc1ccccc1-c1cscc1Nc1cnn(-c2cccc(C(=O)Nc3ccc(N4CCOCC4)cc3)c2)c1 | > 19.2 µM
12 | Nc1nc(Nc2ccc(N3CCOCC3)cc2)cc(-c2ccc3[nH]ccc3c2)n1 | 11.9 µM
